# In ChEMBL document CHEMBL3988442, “University of Dundee, Small-Polar-MMV Screening Library” (2021):
# Screen size: about 53,000 compounds; about 900 (1.7%) showed an effect of 50% or more. This is one part of a sample in which strong results are shown more often than they occur.
# System: Mycobacterium tuberculosis
# Experiment: Cornell - Phenotypic assay to identify agents that inhibit growth of Mycobacterium tuberculosis
# Format: functional
# Design: scale not given: direction of the effect not stated beside the values
# Details: 10 mM as filed; unlikely as a test dose
row,SMILES,Percent Effect [%]
1,Cc1cc(NC(=O)C2CCN(c3ncccc3C#N)CC2)no1,-28.06
2,CCn1c(C)nnc1SCCn1cc(-c2nccs2)nn1,-8.266
3,O=C(c1cncs1)N1CCCC1c1ccn[nH]1 (stereo not given),104.4
4,Cc1cc(NC(=O)c2ccc(C)c(F)c2)[nH]n1,32.04
5,O=C(O)C1CCCN1c1nc(C2CC2)cc(C(F)(F)F)n1 (stereo not given),4.747
6,Cn1cc(CN2CCc3nc4sccc4c(=O)n3CC2)cn1,-10.08
7,COc1ccc(-c2noc(CN3CC(n4cc(C)cn4)C3)n2)cc1,22.62
8,COc1ccc(-c2cc(C3CCCCCN3S(=O)(=O)N(C)C)on2)cc1 (stereo not given),15.93
9,CCc1n[nH]c(C(=O)NCCn2nccc2C)c1C,-14.26
10,Cc1nc(Cn2c3c(ccc2=O)CC(NC(N)=O)CC3)cs1 (stereo not given),-11.16
11,CN(C)CCN1CC(C(=O)N(C)Cc2cc3cc(F)ccc3[nH]2)CC1=O (stereo not given),29.76
12,N#CCc1ccc(NC(=O)CNc2ccc(Br)cc2F)cc1,10.15
13,CC1CCC(NS(=O)(=O)CC(=O)Nc2ccccc2N2CCCC2)CC1 (stereo not given),81.68
14,CN(CCS(=O)(=O)c1cc(Cl)ccc1Cl)CC(=O)Nc1ccc(F)cc1,110.1
15,COc1cc(C(=O)N2CC3(CCNCC3)c3cc(Cl)ccc32)ccn1.O=C(O)C(F)(F)F.O=C(O)C(F)(F)F,15.78
16,Cn1nc2c(cc1=O)CN(CCc1nc3ccccc3c(=O)[nH]1)CC2,8.475
17,CC(OCC1CC1)C(=O)Nc1nccn1Cc1ccccc1 (stereo not given),51.13
18,O=C(CCn1c(=O)oc2ccccc21)NCC(O)c1ccccc1 (stereo not given),-6.039
19,Cc1cc2nc(C(C)C)cc(N3CCSCC3)n2n1,-12.34
20,COc1ccc2c(c1)OCC(Cc1ccc(C)nc1N)C2 (stereo not given),9.156
21,NC(=O)C(NC(=O)c1ccc(NC2CC2)nc1)c1ccccc1 (stereo not given),-20.48
22,Cc1n[nH]c(C)c1CCC(=O)N[C@@H]1CCC[C@@H](Oc2ccccc2)[C@@H]1O,-14.05
23,O=C(Cc1ccccc1O)Nc1ccc(N2CCCC2)nc1,-5.098
24,O=C(NCCc1cccs1)C1(N2CCCCC2)Cc2ccccc2C1,15.22
25,CN(C)CCNc1ccc(-c2nc(COc3ccccc3)no2)cn1,16.69

row,SMILES,Percent Effect [%]
1,CC(C)CC(C)NC1CCN(c2cccc(-c3cscn3)c2)CC1 (stereo not given),2.317
2,CC1CCC(NS(=O)(=O)CC(=O)Nc2ccc(N3CCCC3)cn2)CC1 (stereo not given),-5.738
3,CCCNC(=O)NC(=O)CNc1c(F)cccc1N1CCCC1,-0.2754
4,CN(Cc1ccc(F)cc1)[C@@H]1CN(S(=O)(=O)N(C)C)C[C@H]1O,11.25
5,Cc1nn(C)c2nc(N(Cc3cnn(C)c3)C3CCCCC3)sc12,56.52
6,COCC(=O)N1CCCCC1c1nc(CN(C)C(C)=O)cc(N(C)C)n1 (stereo not given),-40.24
7,COCC1c2c(cnn2C)CCN1Cc1ccsc1 (stereo not given),24.96
8,COc1cccc(N2CCC(CNC(=O)NCc3ccco3)C2)c1 (stereo not given),-31.24
9,CC1Cn2c(nc3c2c(=O)[nH]c(=O)n3C)O1 (stereo not given),-12.37
10,Cc1cc(O)cc(=O)n1CCCC(=O)Nc1n[nH]c2cccc(F)c12,103.9
11,CCn1cc(S(=O)(=O)NCC2(N3CCOCC3)CCCCC2)c(C)n1,-12.17
12,O=C(c1ccc(O)c(Cl)c1)N1CCN(c2nccs2)CC1,19.4
13,Fc1cnc(N2CCOC3(CCN(Cc4ccsc4)CC3)C2)nc1.O=C(O)C(F)(F)F.O=C(O)C(F)(F)F,103.8
14,COCCNC(=O)Nc1ccc(C(=O)N2CCSCC2)cc1C,-6.31
15,Cc1cc(C(=O)N2CCN(c3ncc4c(n3)CCOC4)CC2)sc1C,45.6
16,Cc1cc2nc(O)c(O)nc2cc1S(=O)(=O)NC1CC1,1.29
17,CCOc1ccc(NC(=O)N2CCOC(C(N)=O)C2)cc1C (stereo not given),-10.8
18,CCN1CCCc2cc(CN3CCc4c(nc(C)[nH]c4=O)C3)ccc21,3.807
19,Fc1cccc(NCc2ncc[nH]2)c1,35.73
20,CC(C)NC(=O)CCC(=O)N1CCC(c2noc3cc(F)ccc23)CC1,-48.35
21,CCCN(CC1CC1)C(=O)Cn1ccccc1=O,23.77
22,O=C(O)C(F)(F)F.c1ccc(CN2CCc3ncnc(-c4ccsc4)c3CC2)nc1,15.9
23,CCCc1nc(NCCc2ccccc2)c2c(n1)c(C)nn2CC,98.38
24,CCSCCNc1nc(-c2ccccn2)nc2c1c(C)nn2C,51.67
25,Cc1cc2c(cc1Cl)C=CC1(CCN(CC(=O)NC3CCCC3)CC1)O2,71.56
